# In ChEMBL document CHEMBL3988442, “University of Dundee, Small-Polar-MMV Screening Library” (2021):
# Screen size: about 48,000 compounds; about 13,000 (27%) showed an effect of 50% or more. The list shows a part of the results.
# Test system: Wolbachia pipientis
# Assay: Anti-Wolbachia Cell-Based Screen
# Assay type: functional
# Parameters: scale not given: in the data most compounds retested in dose-response had high values
# Settings: 5 µM
row,SMILES,Percent Effect [%]
1,COc1nc2c(cc1C(=O)NCCCc1csc(N)n1)CCC2,-5.437
2,Cc1nc(CN2CCOCC3(CCCN(c4cnccn4)C3)C2)cs1.O=C(O)C(F)(F)F (stereo unspecified),-4.433
3,CC(C)Cc1nc(OCC(=O)O)c(C#N)c2c1CCC2,-8.981
4,Cc1ccc(C(CNCC2CC2)N2CCOCC2)s1 (stereo unspecified),-12.57
5,CN(CCNc1ncc2c(n1)CCN2c1ccccc1)S(C)(=O)=O,7.395
6,CCOC(=O)[C@]12CCCN(Cc3cccs3)C[C@H]1CN(CC(C)C)C2.O=C(O)C(F)(F)F.O=C(O)C(F)(F)F,98.32
7,CS(=O)(=O)CCCSCc1cc(F)cc(Br)c1,-17.62
8,Cc1ccc(-n2nnc(C(=O)NCCS(N)(=O)=O)c2C2CC2)cc1,2.856
9,Cl.Cn1nc(C2CCCN(Cc3ccc(F)cc3)C2)c2nccnc21 (stereo unspecified),103.8
10,CC(C)c1cc(NC(=O)CN2CCc3ccccc3C2)on1,0.7279
11,CS(=O)(=O)N1CCCC(C(=O)Nc2cnn(COCC(F)(F)F)c2)C1 (stereo unspecified),96.9
12,Cc1cc(NC(=O)c2ccc(C)c(F)c2)[nH]n1,2.098
13,CN1CCCC[C@@H]2[C@H]1[C@@H](c1ccccc1)CCN2C(=O)c1cccnc1,94.07
14,Cn1ccc(C(=O)N2CCN(CCc3ccccc3)CC2)cc1=O,-2.355
15,COc1cc(CN2CCN(CC3CC3)[C@@H]3CS(=O)(=O)C[C@@H]32)cc(OC)c1,-1.299
16,COc1cccc(NC(=O)N(CCO)Cc2ccsc2)c1,1.126
17,CN(C)C(=O)N1C[C@@H]2CC[C@H](C1)N(Cc1nnc(-c3ccccc3)o1)C2,137.1
18,CC(C)CCn1cc(C(C(=O)O)N2CCCN(C3CCCC3)CC2)cn1 (stereo unspecified),99.16
19,CNc1oc(-c2ccc(S(=O)(=O)N(C)C)o2)nc1C#N,100.4
20,Cc1ccc(C2CCCN2S(=O)(=O)N(C)Cc2cnn(C)c2)o1 (stereo unspecified),13.71
21,O=C(O)c1ccccc1C1CCN(C2Cc3ccccc3C2)C1 (stereo unspecified),0.3893
22,Cc1ccc(CN2Cc3ccccc3O[C@]3(CC[C@H](CO)CC3)C2)o1.Cl,111.4
23,Cc1c(C(=O)N2CCC(O)(CN(C)C)C2)c2cc(O)ccc2n1C (stereo unspecified),-4.838
24,CC(C)OCCCNC(=O)N(C)C(C)c1ccc(-n2cncn2)cc1 (stereo unspecified),-7.098

row,SMILES,Percent Effect [%]
1,Cc1nc(N2CCOCC2)nc(C)c1NC(=O)COc1ccccc1,15.56
2,O=C(O)C(F)(F)F.O=C1[C@H]2CN(CC3CCOCC3)C[C@H]2CN1c1ccsc1,-12.76
3,CCc1ccc(CN2CCC(CNS(=O)(=O)C3CC3)C2)nc1 (stereo unspecified),-5.185
4,COCCn1cc(NC(=O)NCC2CCN(c3ccccc3)C2)cn1 (stereo unspecified),6.997
5,CS(=O)(=O)N1CCCC(Cc2ccnc3ccncc23)CC1 (stereo unspecified),72.88
6,Cc1cc(CN2CCC(CNC(=O)c3nccc4ccccc34)C2)[nH]n1 (stereo unspecified),5.129
7,O=C(NCc1csc(Br)c1)c1ccncc1,3.838
8,COc1ccc(N2CCCN(C(=O)Cc3csc(C)n3)CC2)cc1,-1.36
9,Cc1cccc(NC(=O)c2cncc(C3CCNCC3)n2)n1,105
10,CN(Cc1ccccc1CN1CCCC1)C(=O)c1c[nH]c(=O)[nH]1,14.99
11,COCC(=O)NCCn1nc(-c2cc(C)oc2C)ccc1=O,96.68
12,O=C1N(CCCc2ccccc2)CCCC1(O)CNCc1ccccc1 (stereo unspecified),-2.179
13,O=C(O)[C@@]12CN(c3cnccn3)C[C@@H]1CN(C1CCOCC1)C2,-13.72
14,O=C(CCCc1nc2ccccc2[nH]1)N1CCCC1c1ccncc1 (stereo unspecified),8.641
15,O=C(c1cnc(C2CC2)s1)N1CCCC(n2cccn2)C1 (stereo unspecified),6.794
16,CC(NC(=O)CCCc1ccc(Cl)cc1)c1n[nH]c(=O)[nH]1 (stereo unspecified),26.11
17,Cn1c(CC2CCS(=O)(=O)C2)nnc1SCCOc1ccccc1F (stereo unspecified),1.517
18,c1ccc(-n2cncn2)c(CNCCn2cccn2)c1,-10.78
19,COCCCNC(=O)NCc1nc(C)c(C)o1,1.858
20,NC(=O)Nc1cccc(F)c1C(=O)NC1CCCC1,2.904
21,COc1cc(CN(C)C(=O)NCc2cccc3c2OCO3)ccc1SC,-31.12
22,O=C(O)C(F)(F)F.O=C(O)C(F)(F)F.c1cncc(OCc2nnn3c2CN(Cc2ccsc2)CCC3)c1,-20.94
23,CCc1nc2n(n1)CC(NCc1cnc(-c3ccccc3)nc1)CC2 (stereo unspecified),109.3
24,CC(=O)N1CCN(C(=O)CCNc2snc(Cl)c2C#N)CC1,-5.282

row,SMILES,Percent Effect [%]
1,COC(=O)c1cc(CN2CCN(c3ncccc3C)CC2)ccc1O,0.3059
2,COc1ccc(CN2C[C@@H]3CN(CCO)C[C@@H]3C2=O)cc1,-4.847
3,Cc1cccc(-c2nc(CN3CCc4c(ncn4C)C3)no2)c1,5.431
4,Cc1ccc(CN2CCN(C(=O)C3CCC3)[C@@H]3CS(=O)(=O)C[C@@H]32)cc1C,4.312
5,CC(=O)c1ccc(C(=O)Nc2ccnc(N(C)C)n2)cc1,-0.9205
6,O=S(=O)(c1ccc(F)cc1)N1CCCn2cnc(CN3CCCC3)c2C1,-4.272
7,Cc1nnc2ccc(N3CCN(CCc4ccccn4)CC3)nn12,75.62
8,CNS(=O)(=O)CCN1CC(c2ccccc2)(c2ccccc2)CCC1=O,8.028
9,COCc1noc(Cn2c(C3CC3)nc3ccccc32)n1,95.56
10,Cn1nccc1CCNC(=O)[C@H]1CNC[C@H](C(=O)N2CCCC2)C1,89.07
11,CN(C)c1ccccc1C(=O)N1C[C@@H](CN2CCOCC2)[C@@H](CO)C1,9.943
12,COc1cc(N2CCC3(CCCN(C(=O)c4cccnc4)C3)C2)ncn1.O=C(O)C(F)(F)F (stereo unspecified),-28.04
13,CC(=O)NCc1ccc(C(=O)N2CCCCC2Cn2cccn2)o1 (stereo unspecified),-0.4212
14,Cc1n[nH]cc1CNC(C(=O)N1CCOCC1)c1ccccc1 (stereo unspecified),6.045
15,CNCc1nc(-c2ccc3c(c2)OCO3)c[nH]1.Cl.Cl,-0.9226
16,CCN1CC2(CC1=O)CN(C(C)=O)CCN(C(=O)NC)C2 (stereo unspecified),104.3
17,CNc1cccc(CC2COCCN(C(=O)c3cnn(C)c3)C2)n1 (stereo unspecified),151.8
18,CCc1nccn1-c1cncc(C2CCCN2CC(=O)N2CCCC2)n1 (stereo unspecified),115.3
19,Oc1nnc(-c2cccs2)c2sc(N3CCCCC3)nc12,11
20,Cc1cc(N2CCC(NC(=O)CCc3ccco3)CC2)nc(C)n1,7.107
21,O=C(NCc1nnc2n1CCCC2)N(Cc1ccccc1F)C1CC1,-10.57
22,COC[C@@H]1CN(C)C(=O)[C@@H]2CCN(Cc3ccco3)CC[C@H]12,-1.368
23,Cc1noc(-c2cnc(NC3CC3)nc2-c2ccco2)c1C,112.5
24,CS(=O)(=O)c1ccc(NC(=O)CSc2ccc3c(c2)CCC3)cc1,1.625

row,SMILES,Percent Effect [%]
1,Cc1nn(C)c(C)c1C1CCCN1C(=O)c1ccnc(N(C)C)c1 (stereo unspecified),114
2,N#CC1(NC(=O)c2ccn(-c3ccccc3Cl)n2)CCSC1 (stereo unspecified),-6.951
3,O=C(O)C(F)(F)F.c1csc(CN2CCC3(CCOCC3COCC3CC3)CC2)n1 (stereo unspecified),99.84
4,O=C(c1cccnc1)N1C[C@@H]2CC[C@H](C1)N(Cc1cc(F)ccc1F)C2,-19.69
5,Cc1ccc(F)cc1NC(=O)C1CCCN1C(=O)C(C)C (stereo unspecified),-3.665
6,Cl.O=C(Nc1cccc(C(=O)OCC2CCCN2)c1)c1ccoc1 (stereo unspecified),-16.18
7,CCCN1CCC(c2cc(CCOc3ccc(C(F)(F)F)cc3)[nH]n2)C1 (stereo unspecified),115.7
8,O=C1C[C@@H]2CCN(Cc3ccccc3)C[C@@H]2CCN1C1CCCCC1,-3.832
9,CC(C)(C)OCC1CN(CC2CC2)S(=O)(=O)c2cnccc2O1 (stereo unspecified),96.42
10,O=C(CCc1ccc(F)cc1)NCc1ccnc(NC2CC2)c1,-8.812
11,CCc1sc(C(=O)Nc2cnn(CCN(C)C)c2)cc1C,11.53
12,CCc1c(C)nc(C2CCCN2C(=O)c2cc(C)no2)nc1O (stereo unspecified),101.8
13,CC(C)NC(=O)C1c2c(ncn2C(C)C)CCN1Cc1ccccc1.O=C(O)C(F)(F)F (stereo unspecified),-4.449
14,O=C(c1ccccn1)N1CCC(Oc2ncccc2Cl)CC1,6.011
15,CN1CC2(CCN(CCOCCO)CC2)CC(c2ccccc2)C1=O (stereo unspecified),-8.792
16,CN1CCN(c2cc(CNC(=O)c3ccc(=O)[nH]n3)ccn2)CC1,7.081
17,CC(=O)Nc1nc(C(=O)NCCOc2ccc(C)cc2)cs1,-6.104
18,Cc1nc(NCc2cccnc2)c2c(n1)c(C)nn2C,-9.557
19,COCC(O)CN1CCC(=O)N(Cc2ccccc2)Cc2ccccc21 (stereo unspecified),97.49
20,Cl.OC[C@H]1CC[C@]2(CC1)CN(Cc1ccccn1)Cc1ccccc1O2,-8.81
21,CN(Cc1cc2ccccc2o1)S(C)(=O)=O,-18.47
22,COc1ccnc(N2CCN(C(=O)Cc3ccn(C(C)C)n3)CC2)n1,115.4
23,CC(C)NS(=O)(=O)c1ccccc1CNCc1cccc(O)c1,-3.142
24,COCCNS(=O)(=O)c1ccc(Cl)c(C(=O)N(C)Cc2ccsc2)c1,14.25
